# Data reported in PubChem BioAssay.
# Several values for one entry are separate records, joined by “and”; a condition that tells them apart may be missing. Identical values can stand only once. Activity calls are given as the source filed them. Rule as the data show it, unless noted: active = inhibition above about 80%; inactive = the rest.
# Experiments:
# [1] = hESC survival regulators, cell-based (AID 493140; call rule not given here;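 also: cells exposed to compounds for four days before counting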); conditions: human embryonic stem cell survival screen; stronger effect = higher value
# [2] = liver-stage malaria parasite growth inhibition, primary screen, cell-based, HepG2, luciferase luminescence, HepG2 viability (AID 624349; in the data active = parasite load remaining mostly below about 12%, no sharp cut-off; inactive = mostly above about 10%;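 also: 100% = mean of DMSO negative control wells on the same plate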); conditions: P. berghei liver stage in HepG2, luciferase luminescence, concentration not given here; parasite load remaining: stronger effect = lower value; viability: measured here: HepG2 viability without parasites
# [3] = sensitizers of A549 cells to miR-34 induction, primary screen, imaging, A549 dox-inducible miR-34, nuclei and caspase counts (AID 1347080;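 active = compounds whose cell count with miR-34 switched on is under 0.7 times the count with it off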); conditions: A549 miR-34 inducible, Hoechst nuclei count, 48 h
# [4] = survival rescue of mitochondrial mutant cells in low glucose, primary screen, MELAS cybrids, Rieske KO mouse fibroblasts, CellTiter-Glo (AID 1508586;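 active = mean z-score across replicates of 1.96 or higher in either the MELAS or the Rieske mutant cell line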;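 also: z relative to plate mean and SD of compound and empty wells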)
# [5] = LFS_MB_P medulloblastoma growth inhibition, cell-based, chromothripsis tumors, cisplatin or BGB combos (AID 1671449); conditions: LFS_MB_P medulloblastoma cells;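 also: cells exposed for 96 hours; 0% = vehicle DMSO and 100% = killing by high DMSO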
# [6] = HDN33 neuroblastoma growth inhibition, cell-based, chromothripsis tumors, cisplatin or BGB combos (AID 1671450); conditions: HDN33 neuroblastoma cells, stronger effect = higher value;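 also: cells exposed to compound for four days; 0% = vehicle DMSO and 100% = cell killing by high DMSO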
# [7] = ICB984 medulloblastoma cell growth inhibition, synergistic combos for chromothripsis tumors, cisplatin or BGB combos (AID 1671451; call rule not given here;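 also: cells exposed for 96 hours before readout; 0% = vehicle DMSO and 100% = killing by high DMSO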); conditions: ICB984 medulloblastoma cells, drug combinations, stronger effect = higher value
# [8] = LFS_MB_1R medulloblastoma cell growth inhibition, synergistic combos for chromothripsis tumors, cisplatin or BGB combos (AID 1671452); conditions: LFS_MB_1R medulloblastoma cells, stronger effect = higher value;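 also: cells exposed for 96 hours before readout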
# [9] = HTB85 osteosarcoma cell growth inhibition, synergistic combos for chromothripsis tumors, BGB or cisplatin IC20 combos (AID 1671453); conditions: HTB85 osteosarcoma cells, drug combinations, stronger effect = higher value;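 also: cells exposed for 96 hours before readout; 0% = vehicle DMSO and 100% = high DMSO killing control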
# [10] = CRL2098 osteosarcoma cell growth inhibition, synergistic combos for chromothripsis tumors, BGB or cisplatin IC20 combos (AID 1671454); conditions: CRL2098 osteosarcoma cells, drug combinations, stronger effect = higher value;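 also: cells exposed for 96 h before readout; 0% = vehicle DMSO and 100% = killing by high DMSO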
# [11] = HD-MB03 medulloblastoma cell growth inhibition, synergistic combos for chromothripsis tumors, BGB or cisplatin IC20 combos (AID 1671455; in the data active = inhibition above about 83%;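 also: 0% = vehicle DMSO and 100% = high DMSO as cytotoxic control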); conditions: HD-MB03 medulloblastoma cells, stronger effect = higher value
# [12] = UWB1.289 ovarian carcinoma cell growth inhibition, synergistic combos for chromothripsis tumors, BGB or cisplatin combos (AID 1671456); conditions: UWB1.289 ovarian carcinoma cells, stronger effect = higher value;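 also: cells exposed to compound for four days; 0% = vehicle DMSO and 100% = killing by high DMSO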
# [13] = LFS_MB_2R medulloblastoma cell growth inhibition, synergistic combos for chromothripsis tumors, cisplatin combos (AID 1671457); conditions: LFS_MB_2R medulloblastoma cells, stronger effect = higher value;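 also: cells exposed to compound for four days before readout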
# [14] = MDA-MB-436 breast carcinoma cell growth inhibition, synergistic combos for chromothripsis tumors, BGB or cisplatin combos (AID 1671458; call rule not given here;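 also: cells exposed for 96 hours; 0% = vehicle DMSO and 100% = killing by high DMSO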); conditions: MDA-MB-436 breast carcinoma growth inhibition, drug combinations, stronger effect = higher value
# [15] = UWB1.289_BRCA1 ovarian cancer growth, cell-based, BGB or cisplatin combinations (AID 1671459); conditions: UWB1.289 BRCA1 ovarian carcinoma, drug combinations, stronger effect = higher value
# [16] = human astrocyte viability loss, single and combined drugs, cytotoxicity control for chromothriptic childhood tumor combination screen, cell-based, BGB or cisplatin IC20 combos (AID 1671460); conditions: Human astrocytes, drug combinations, stronger effect = higher value;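 also: cells exposed to compounds for 96 hours before viability readout; 0% = vehicle and 100% = killing control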
# [17] = growth inhibition of BT084 medulloblastoma cells, cell-based, ICGC_MB145, cisplatin and BGB IC40 combos (AID 1671461); conditions: drug combinations, stronger effect = higher value;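 also: cells exposed to drugs for 96 hours; 0% = vehicle DMSO and 100% = high DMSO full killing control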
# [18] = growth inhibition of RCMB18 medulloblastoma cells, cell-based, cisplatin and BGB IC40 combos (AID 1671462); conditions: stronger effect = higher value;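 also: cells exposed to compound for four days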
# [19] = growth inhibition of CRL1545 osteosarcoma cells, cell-based, cisplatin and BGB IC20 combos (AID 1671464); conditions: stronger effect = higher value;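 also: cells exposed to compound for 96 hours before readout; 0% = vehicle DMSO and 100% = high DMSO killing control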
# [20] = system: Hepatitis C virus NS3 helicase; experiment: HCV NS3 helicase inhibitors, primary screen, biochemical, fluorescence polarization, LOPAC1280 library (AID 687035; in the data active = inhibition above about 37%); conditions: Purified HCV NS3 helicase, Cy5-dT15 ssDNA binding fluorescence polarization; stronger effect = higher value; concentration not given here
# [21] = Cy5 fluorescence quenching or enhancement artefacts, artefact control for HCV NS3 helicase inhibitor project, biochemical, LOPAC1280 (AID 687037; call rule not given here); conditions: Cy5-DNA-NS3h complex fluorescence interference counterscreen
# [22] = phospholipid biosynthesis inhibitors in animal cells, primary screen, cell-based, LOPAC library, screen 4 (AID 1347384; call rule not given here); conditions: phospholipid biosynthesis inhibition screen, at 10 µM
# [23] = target: Mitogen-activated protein kinase 7 (Homo sapiens) (UniProt Q13164); experiment: ERK5 transactivation activators in reporter cells, primary screen, cell-based, HTS (AID 1508626;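 active = luciferase signal above three times the same-plate solvent-only control wells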;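 also: luciferase driven by Gal4-ERK5 fusion binding five Gal4 sites before minimal TATA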); conditions: HeLa Gal4-ERK5 transactivation, 18 h, at 5 µM, stronger effect = higher value
# Mitogen-activated protein kinase 7 (Homo sapiens), sequence (Q13164 whole entry, looked up, the tested form may be a part): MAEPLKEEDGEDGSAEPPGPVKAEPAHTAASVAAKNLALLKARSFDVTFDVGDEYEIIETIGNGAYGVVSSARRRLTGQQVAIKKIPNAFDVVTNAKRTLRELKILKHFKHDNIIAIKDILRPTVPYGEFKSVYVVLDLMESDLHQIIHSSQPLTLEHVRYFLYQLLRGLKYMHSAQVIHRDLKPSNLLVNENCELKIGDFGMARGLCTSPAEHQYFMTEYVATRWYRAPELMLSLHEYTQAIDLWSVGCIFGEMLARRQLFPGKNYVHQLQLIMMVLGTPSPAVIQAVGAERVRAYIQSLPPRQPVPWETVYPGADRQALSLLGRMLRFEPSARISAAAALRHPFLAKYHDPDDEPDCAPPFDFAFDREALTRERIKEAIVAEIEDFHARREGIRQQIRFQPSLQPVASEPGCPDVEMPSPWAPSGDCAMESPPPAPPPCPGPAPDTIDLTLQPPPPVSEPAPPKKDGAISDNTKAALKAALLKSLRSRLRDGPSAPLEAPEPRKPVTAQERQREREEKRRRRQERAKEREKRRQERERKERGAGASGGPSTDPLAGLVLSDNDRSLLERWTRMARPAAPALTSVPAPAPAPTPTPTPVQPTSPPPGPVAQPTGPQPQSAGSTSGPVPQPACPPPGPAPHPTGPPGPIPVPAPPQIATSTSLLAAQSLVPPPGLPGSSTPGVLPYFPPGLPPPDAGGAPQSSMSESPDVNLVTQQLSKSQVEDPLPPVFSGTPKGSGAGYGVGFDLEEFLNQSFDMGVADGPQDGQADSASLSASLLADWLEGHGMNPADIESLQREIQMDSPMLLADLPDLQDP
# [24] = viability rescue of complex I mutant cybrids, primary screen, cell-based, galactose medium, ATP luminescence (AID 1645843;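 active = z-score of at least 1.8 in each of two replicates, scored against plate mean and spread of sample wells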;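 also: positive z means more ATP and so rescue of galactose-driven cybrid death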); conditions: complex I mutant cybrid cells, 72 h, stronger effect = higher value
# [25] = stronger effect = lower value, cell number ratio, induced over uninduced
# [26] = measured here: relative caspase fold change +Dox/-Dox
# [27] = measured here: total cells with miR-34 induction, stronger effect = lower value
# [28] = measured here: total cells without miR-34 induction
# [29] = measured here: combination with BGB IC40, at 0.05 µM
# [30] = measured here: with BGB IC20 combination, at 0.5 µM
# [31] = measured here: with cisplatin IC20 combination, at 0.5 µM
# [32] = measured here: combination with cisplatin, at 0.5 µM
# [33] = measured here: combination with cisplatin, at 5 µM
smiles,measurement,setting,value
Nc1nc2n[nH]nc2c(=O)[nH]1,survival,[1],1.83 (inactive)
same,parasite load remaining,[2],236% (inactive) and 549% (inactive)
same,viability,[2],41.1% and 96.1%
same,fold change,[3]; [25],0.89 (inactive) and 0.844 (inactive)
same,fold change,[3]; [26],1.24 and 2.05
same,cell count,[3]; [27],3000 and 5470
same,cell count,[3]; [28],3360 and 6490
same,z-score,"[4]; MELAS cybrid survival, CellTiter-Glo 48 h, stronger effect = higher value",-0.244 (inactive) and -0.54 (inactive)
same,z-score,"[4]; Rieske KO mouse fibroblast survival, CellTiter-Glo 72 h",-0.138 and -0.665
same,inhibition,"[5]; at 0.5 µM, stronger effect = higher value",-21.3% (inactive)
same,inhibition,"[5]; measured here: combination with BGB IC20, at 0.005 µM",-4.53%
same,inhibition,"[5]; measured here: combination with BGB IC40, at 0.005 µM",-37%
same,inhibition,[5]; [29],-34.6%
same,inhibition,"[5]; measured here: combination with cisplatin, at 0.5 µM, stronger effect = higher value",-31.1%
same,inhibition,"[5]; measured here: combination with cisplatin, at 5 µM, stronger effect = higher value",8.39%
same,inhibition,"[6]; BGB combo, at 5 µM",20.7%
same,inhibition,[6]; at 0.5 µM,-10.2% (inactive)
same,inhibition,"[6]; cisplatin combo, at 5 µM",6.45%
same,inhibition,[6]; [30],-12.8%
same,inhibition,[6]; [31],-5.82%
same,inhibition,"[6]; single agent, at 5 µM",42.1%
same,inhibition,"[7]; BGB IC20 combo, at 0.005 µM",-1.82%
same,inhibition,"[7]; BGB IC40 combo, at 0.005 µM",-9.06%
same,inhibition,"[7]; BGB IC40 combo, at 0.05 µM",29.3%
same,inhibition,[7]; at 0.5 µM,-25% (inactive)
same,inhibition,"[7]; cisplatin combo, at 0.05 µM",27.3%
same,inhibition,"[7]; cisplatin combo, at 0.5 µM",-32.9%
same,inhibition,"[7]; cisplatin combo, at 5 µM",-42%
same,inhibition,"[7]; measured here: 5 uM single agent, at 5 µM",-12.8%
same,inhibition,[8]; at 0.5 µM,-9.31% (inactive)
same,inhibition,[8]; [29],-15.8%
same,inhibition,[8]; [32],-8.27%
same,inhibition,[8]; [33],12.9%
same,inhibition,[9]; at 0.5 µM,-22.9% (inactive)
same,inhibition,"[9]; measured here: with BGB IC20, at 0.5 µM",-34.4%
same,inhibition,"[9]; measured here: with BGB IC20, at 5 µM",1.91%
same,inhibition,"[9]; measured here: with cisplatin IC20, at 0.5 µM",-27.1%
same,inhibition,"[9]; measured here: with cisplatin IC20, at 5 µM",-19.1%
same,inhibition,"[9]; single agent, at 5 µM",1.86%
same,inhibition,[10]; at 0.5 µM,-27.1% (inactive)
same,inhibition,"[10]; measured here: combination with BGB at IC20, at 0.5 µM",-20.7%
same,inhibition,"[10]; measured here: combination with cisplatin at IC20, at 0.5 µM",-21.9%
same,inhibition,[11]; at 0.5 µM,19.3% (inactive)
same,inhibition,"[11]; measured here: combo with BGB at IC20, at 0.5 µM",16.1%
same,inhibition,"[11]; measured here: combo with cisplatin at IC20, at 0.5 µM",19.7%
same,inhibition,[12]; at 0.5 µM,32.6% (inactive)
same,inhibition,"[12]; measured here: inhibition with BGB combination, at 0.05 µM",-18.7%
same,inhibition,"[12]; measured here: inhibition with cisplatin combination, at 0.05 µM",7.62%
same,inhibition,[13]; at 0.5 µM,-9.15% (inactive)
same,inhibition,[13]; [32],-13.8%
same,inhibition,[13]; [33],-35.4%
same,inhibition,[14]; at 0.5 µM,-11.4% (inactive)
same,inhibition,"[14]; measured here: BGB combination, at 0.5 µM",-12.2%
same,inhibition,"[14]; measured here: BGB combination, at 5 µM",-5.12%
same,inhibition,"[14]; measured here: cisplatin combination, at 0.5 µM",-17.5%
same,inhibition,"[14]; measured here: cisplatin combination, at 5 µM",11.7%
same,inhibition,"[15]; BGB combination, concentration series, at 5 µM",85.1%
same,inhibition,[15]; at 0.5 µM,38.3% (inactive)
same,inhibition,"[15]; cisplatin combination, concentration series, at 5 µM",92.1%
same,inhibition,[16]; at 0.5 µM,3.68% (inactive)
same,inhibition,"[16]; measured here: combo with BGB IC20, at 0.5 µM",0.254%
same,inhibition,"[16]; measured here: combo with cisplatin IC20, at 0.5 µM",6.71%
same,inhibition,[17]; at 0.5 µM,-32% (inactive)
same,inhibition,"[17]; cisplatin combination, at 0.5 µM",-3.22%
same,inhibition,"[17]; cisplatin combination, at 5 µM",22.6%
same,inhibition,"[17]; measured here: BGB IC40 combination 0.05 uM, at 0.05 µM",-14%
same,inhibition,"[17]; single agent, at 5 µM",6.12%
same,inhibition,[18]; at 0.5 µM,-14.7% (inactive)
same,inhibition,"[18]; cisplatin combo, at 5 µM",33.1%
same,inhibition,"[18]; measured here: BGB IC40 combination, at 0.05 µM",-43.3%
same,inhibition,[18]; [32],3.47%
same,inhibition,"[18]; single agent, at 5 µM",22.1%
same,inhibition,[19]; at 0.5 µM,-20.1% (inactive)
same,inhibition,[19]; [30],-2.71%
same,inhibition,[19]; [31],-31.6%
same,inhibition,"[19]; single agent, at 0.05 µM",-28.1%
same,inhibition,"[19]; single agent, at 5 µM",32.5%
N[C@@H](Cn1ccc(=O)c(O)c1)C(=O)O,parasite load remaining,[2],61.9% (inactive)
same,viability,[2],117%
same,inhibition,[20],-3% (inactive)
same,fluorescence ratio (interference),[21],1 (inactive)
same,fold change,[3]; [25],1.03 (inactive) and 0.872 (inactive)
same,fold change,[3]; [26],1.54 and 1.46
same,cell count,[3]; [27],10200 and 9120
same,cell count,[3]; [28],9910 and 10400
same,outcome,[22],inactive
same,luciferase signal,[23],68 AU (inactive)
same,z-score,[24],0.455 (inactive)
